Reference: PubChem BioAssay AID1347084 (National Center for Advancing Translational Sciences (NCATS), 2019)
Results filed as inconclusive are left out. The source made the active and inactive calls. Calls follow the shape of the full dose curve.

Test: qHTS for Inhibitors of the Functional Ribonucleoprotein Complex (vRNP) of Lymphocytic Choriomeningitis Arenaviruses (LCMV): LCMV Confirmatory Screen - GLuc reporter signal
Settings: LCMV minigenome vRNP, Gaussia luciferase reporter; series mostly up to 53.9 µM; activity change, negative = inhibition: at the top concentration

Row | Structure (SMILES) | Potency | activity change, negative = inhibition
1 | CO/C=C(/C(=O)OC)c1ccccc1Oc1cc(Oc2ccccc2C#N)ncn1 | 4.98 µM (active) | –
2 | CCC[C@H](N[C@@H](C)C(=O)N1[C@@H]2CCCC[C@H]2C[C@H]1C(=O)O)C(=O)OCC | – | -6.4% (inactive)
3 | CC(O)C(O)[C@H]1CNc2nc(N)[nH]c(=O)c2N1 (stereo partly drawn) | – | 4.42% (inactive)
4 | CC(O)(P(=O)(O)O)P(=O)(O)O | – | -11.6% (inactive)
5 | Nc1ccc([N+](=O)[O-])cc1O | 62.7 µM (active) | –
6 | Fc1ccc(CNc2ncnc3ccc(F)cc23)cc1 | 8.63 µM (active) | –
7 | Clc1nccc2c1ccc1ccccc12 | – | -21.7% (inactive)
8 | CCn1c(-c2nonc2N)nc2cnc(Oc3cccc(NC(=O)c4ccc(OCCN5CCOCC5)cc4)c3)cc21 | 4.32 µM (active) | –
9 | CCC1OC2(C)C(O)C(/C=C/C=C/C=C/c3oc(=O)cc(OC)c3C)OC1(C)C2OC(C)=O (stereo not drawn) | 0.109 µM (active) | –
10 | N#CC(=C(\N)Sc1ccccc1N)/C(C#N)=C(/N)Sc1ccccc1N | 27.3 µM (active) | –
11 | CC1OC(=O)[C@@H](C(C)C)NC(=O)C(C(C)C)OC(=O)[C@H](C(C)C)NC(=O)C(C)OC(=O)[C@@H](C(C)C)NC(=O)C(C(C)C)OC(=O)[C@H](C(C)C)NC(=O)C(C)OC(=O)[C@@H](C(C)C)NC(=O)C(C(C)C)OC(=O)[C@H](C(C)C)NC1=O (stereo partly drawn) | 0.153 µM (active) | –
12 | COc1ccc2c(c1OC)CN1CCc3cc4c(cc3C1C2)OCO4 (stereo not drawn) | 24.3 µM (active) | –
13 | CCC(C)c1nccnc1OC (stereo not drawn) | – | -25.6% [at 110 µM] (inactive)
